# The list is not random: actives were taken first. Their share in the collection is about 3.7%.
# Anthrax LF inh2: Bacillus anthracis LF protease inhibitors, primary screen, biochemical, multiplex microsphere, MLPCN library. Lethal factor (Bacillus anthracis), P15917. multiplex microsphere protease cleavage assay. inhibition, % at 10 µM. 0.12% of 360,000 active. AID 588501, 2011
# Target sequence (P15917 whole entry, looked up): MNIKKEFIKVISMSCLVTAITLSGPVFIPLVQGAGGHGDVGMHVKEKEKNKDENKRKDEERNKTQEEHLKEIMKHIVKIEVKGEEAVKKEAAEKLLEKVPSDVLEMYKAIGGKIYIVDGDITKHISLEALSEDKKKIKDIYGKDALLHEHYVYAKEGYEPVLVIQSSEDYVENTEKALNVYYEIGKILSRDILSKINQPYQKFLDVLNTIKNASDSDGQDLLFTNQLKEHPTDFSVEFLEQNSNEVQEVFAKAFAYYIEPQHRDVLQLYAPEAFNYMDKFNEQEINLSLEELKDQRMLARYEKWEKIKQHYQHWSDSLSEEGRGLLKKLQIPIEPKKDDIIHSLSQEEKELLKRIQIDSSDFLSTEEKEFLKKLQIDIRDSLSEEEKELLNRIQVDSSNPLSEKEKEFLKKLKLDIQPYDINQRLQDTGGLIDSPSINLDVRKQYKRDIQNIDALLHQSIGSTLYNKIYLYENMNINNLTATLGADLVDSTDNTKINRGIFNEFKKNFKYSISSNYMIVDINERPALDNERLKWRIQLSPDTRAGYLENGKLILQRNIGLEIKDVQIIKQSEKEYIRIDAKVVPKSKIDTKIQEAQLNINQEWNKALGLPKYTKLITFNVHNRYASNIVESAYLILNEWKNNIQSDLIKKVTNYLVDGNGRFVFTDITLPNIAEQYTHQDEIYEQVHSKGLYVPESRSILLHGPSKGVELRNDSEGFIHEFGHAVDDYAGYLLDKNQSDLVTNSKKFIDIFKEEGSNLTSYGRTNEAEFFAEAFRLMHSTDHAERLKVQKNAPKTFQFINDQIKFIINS
# BoNT-F LC inh: BoNT/F light chain protease inhibitors, primary screen, biochemical, flow cytometry, MLPCN library; AID 588497, 2011; Multiplex microsphere protease cleavage assay; 0.22% of 360,000 active; Botulinum neurotoxin type F light chain protease (Clostridium botulinum); inhibition, % at 10 µM; in the data active means inhibition above about 35%, passing the limit was not always enough; inconclusive means no clear call, values can overlap the other calls
# BoNT-A LC inh2: BoNT/A light chain protease inhibitors, primary screen, biochemical, flow cytometry, MLPCN library; Botulinum neurotoxin type A light chain protease (Clostridium botulinum A str. ATCC 3502); multiplex microsphere protease substrate cleavage; 0.17% of 360,000 active; inhibition, % at 10 µM
# Bead autofluor: counter-screen for toxin protease inhibitors: compound fluorescence; fluorescence intensity (test concentration not listed); 3.1% of 360,000 active; compound autofluorescence counterscreen, microsphere flow cytometry; active compounds read high; in the data active means fluorescence intensity above about 16000; inconclusive means no clear call, values can overlap the other calls
# MazEF act: activators of E. coli MazEF toxin-antitoxin RNase, primary screen, biochemical, fluorescence, uHTS; Endoribonuclease toxin MazF (Escherichia coli (strain K12)), P0AE70; FAM/BHQ RNA-DNA oligo cleavage fluorescence, 5 h; activation, % at 20 µM; 0.32% of 350,000 active; AID 504720, 2011; in the data active means activation above about 50%
# A number is an active result; . = inactive; ? = inconclusive; / = no result shown. Unless noted, no stated cut-off is given here; in the data, active means inhibition above about 30%; inconclusive means no clear call, values can overlap the other calls; inactive means below that.
SMILES,Anthrax LF inh2,BoNT-F LC inh,BoNT-A LC inh2,Bead autofluor,MazEF act
CCCCN(CC)Cc1ccc(CNC(=O)Nc2ccc(OCC)cc2)o1,.,.,.,20423,.
O=C(NCCCN1CCOCC1)C(C(=O)c1ccccc1)n1ccccc1=O (stereo unspecified),.,.,.,22755,.
CCOc1cc(NS(=O)(=O)c2ccc(OC)cc2)c(OCC)cc1NC(=O)c1ccco1,.,.,.,22748,.
O=C(NCCc1ccccn1)c1n[nH]c(=O)c2ccccc12,.,.,.,22070,.
Cc1cccc(NC(=O)C2CC(=O)OC23CCCCC3)c1 (stereo unspecified),.,.,.,.,.
CC1(C)CC(N2CCCCC2)=CC(=[N+]2CCCCC2)C1,.,.,.,27656,.
CCCCCn1c(N)c(-c2nc3ccccc3s2)c2c([N+](=O)[O-])nn(CC)c(=O)c21,.,.,.,17846,.
Cc1nnc(SCC(=O)Nc2nsc(-c3ccccc3)n2)s1,.,.,.,21832,.
Cc1cc(C)c2cc3c(N)c(C(=O)Nc4c(C)[nH]c(=O)[nH]c4=O)sc3nc2c1,.,.,.,.,155
Cc1ccc(-c2nnn(CC(=O)N(CC(=O)NC3CCCC3)c3cnc4ccccc4c3)n2)o1,.,.,.,20315,.
COc1ccc([N+](=O)[O-])cc1NC(=O)C(C)OC(=O)CC1CCCC1 (stereo unspecified),.,.,.,.,.
O=S(=O)(c1cc(Cl)ccc1Br)N1CCCCC1,.,.,.,21533,.
C/C=C(\C)CN1CCN(c2ccccc2)CC1,.,.,.,.,.
CC(C)(C(=O)c1ccccc1)/[N+]([O-])=C/c1ccc(Br)cc1,.,.,.,22272,.
CC(C)c1ccc(OCCCN2CCCC2)cc1,.,.,.,.,.
Cc1ccc(S(=O)(=O)Cn2nnnc2C(C(C)C)N2CCC(O)CC2)cc1 (stereo unspecified),.,.,.,.,.
O=C(CSc1nnc(-c2ccncc2)n1Cc1ccco1)Nc1cccc(O)c1,.,.,.,.,.
CCOC(=O)c1cnc(-n2nc(C)cc2C)nc1Nc1ccc(C)cc1,.,.,?,?,.
CCC(=O)N1N=C(c2ccccc2)CC1c1ccc([N+](=O)[O-])cc1 (stereo unspecified),.,.,.,.,.
CCOC(=O)[C@H]1[C@H]2COc3ccc(Br)cc3[C@H]2N2C(=O)CN(Cc3ccc(C)cc3)C(=O)[C@@]12C,.,.,.,.,161
COc1ccc(N2C(=O)CSC23CCCCC3)cc1,.,.,.,21829,.
CC1CC(C)CN(S(=O)(=O)c2cccc(C(=O)N3CCN(c4ccc(F)cc4)CC3)c2)C1 (stereo unspecified),.,.,.,.,.
CSc1nnc(C2CCN(CC(=O)Nc3ccccc3N3CCOCC3)CC2)n1C(C)C,.,.,.,.,.
Cc1ccsc1C(=O)OCc1nc2ccccc2c(=O)[nH]1,.,.,.,19317,.
O=C(CN1CCCCC1)Nc1cccc(Cl)c1,.,.,.,.,.
SMILES,Anthrax LF inh2,BoNT-F LC inh,BoNT-A LC inh2,Bead autofluor,MazEF act
COc1ccc(C(=O)NC2CCN(C(=O)NCc3ccccc3)CC2)cc1,.,.,.,.,.
COc1ccc(NC(=O)c2coc(C)c2)cc1,.,.,.,.,.
CCCCCOc1ccc(C(=O)CCN2CCOCC2)cc1,.,.,.,.,.
Clc1cccc(Cl)c1CSc1cc2c(nn1)-c1ccccc1CC2,.,.,.,22710,.
COC(=O)c1c(NC(=O)c2cnccn2)sc2c1CCC2,.,.,.,.,.
COc1cc(CNCC(C)C)c(Br)cc1OCC(=O)NCc1ccccc1,.,.,.,16297,.
S=C(NCCc1ccccc1)N1Cc2cc(-c3ccccc3)ccc2-n2nncc2C1,.,.,.,.,/
Clc1ccc(OCCSCc2nc3ccccc3[nH]2)cc1,.,.,.,.,.
Cc1ccc(C(=O)N(c2ccccn2)C(C)c2ccco2)cc1C (stereo unspecified),.,.,?,21171,.
CCOC(=O)c1c(NC(=O)CN2C(=O)C(=O)N(CC(C)C)C2=O)sc(C)c1CC,.,.,.,.,.
Cc1c(C(=O)Nc2cccc([N+](=O)[O-])c2)csc1-c1ccccc1,.,.,.,16284,.
CC(=O)Nc1ccccc1NC(=O)C(F)(F)F,.,.,.,16513,.
O=C(Nc1ccc(Cl)cc1)N1CCSc2ccccc21,.,.,.,23243,.
Cc1ccsc1C(=O)OCc1nc2ccsc2c(=O)[nH]1,.,.,.,.,.
Cc1nn(-c2ccccc2)c(OC(=O)c2cccs2)c1S(=O)(=O)c1ccccc1,.,.,.,.,.
Cc1ccc(CN2CC(C(=O)N3CCN(S(=O)(=O)c4c(F)cccc4F)CC3)CC2=O)cc1 (stereo unspecified),.,.,.,.,.
COc1ccc(C2=NN(c3ccc(C=O)cc3)C(c3ccccc3)C2)cc1 (stereo unspecified),/,/,/,/,.
CC(=O)Nc1ccc(S(=O)(=O)NCCc2ccc(S(N)(=O)=O)cc2)cc1,.,.,.,.,.
Cc1ccc(-c2cc(-c3ccccc3)[nH]c(=S)c2C#N)cc1,.,.,.,.,.
COCCN(C(=O)COC(=O)c1cc2ccccc2cc1O)c1c(N)n(Cc2ccccc2)c(=O)[nH]c1=O,.,.,.,.,.
CCN(CC)C(=O)C1CCCN(Cc2ccc(OC)c(C)c2C)C1 (stereo unspecified),.,.,?,21287,.
Cc1cc(/C(=N/O)C(C)(C)NO)ccc1Cl,.,.,.,22038,.
OCCNc1nc2ccccc2n1CC(O)c1ccccc1 (stereo unspecified),.,.,.,.,.
c1ccc(Cc2nn3c(Cn4nnc5ccccc54)nnc3s2)cc1,.,.,?,22542,.
Cc1nnsc1C(=O)Nc1ccccc1Cl,.,.,.,21871,.
SMILES,Anthrax LF inh2,BoNT-F LC inh,BoNT-A LC inh2,Bead autofluor,MazEF act
CN(C)/C=C1\C(=O)N(c2ccc(Oc3ccccc3)cc2)CS1=O (stereo unspecified),.,.,.,22670,.
CC(=O)N1N=C(c2ccc(C)c([N+](=O)[O-])c2)OC1(C)C,.,?,.,.,.
Nc1c(C(=O)c2ccccc2)oc2ccccc12,.,.,.,.,.
Cc1ccc(C(=O)NCC(=O)OC(C)C(=O)NC2CCCCC2C)cc1C (stereo unspecified),.,.,.,.,.
Cc1cccc(N2CCN(C(=O)CCNC(=O)Cn3ccc4ccccc4c3=O)CC2)c1C,.,.,?,19164,.
O=[N+]([O-])c1cccc(CN(CCO)Cc2ccccc2)c1,.,.,.,16829,.
S=C(Nc1ccccc1)Nc1ccc(OCc2ccccc2)cc1,.,.,?,19054,.
O=C(COc1ccccc1)NCC1CCCO1 (stereo unspecified),.,.,.,.,.

# From PubChem BioAssay
